Test results reported in the supplement of paper PMC10849652.
Targets with a hit are over-represented here; the source holds about 7,900 in all. About 0.6% of all pairs of compound and target were hits. A number with no mark means an inactive call.

Experiments:
Test in all cases: log2 fold change, soluble protein after heating vs DMSO (PISA); higher = thermal stabilisation; K562 cells, 10 uM, 30 min; active = over 0.2 and 3.5 SD of the protein, either way, in both replicates (recomputed)
[1] = compound: CS(=O)(=O)c1ccc(-c2cnc(N)c(C(=O)Nc3ccccc3)n2)cc1
In short: (§1)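 Soluble protein was quantified by TMTpro 16plex LC-MS/MS after channel sums were equalised. It was obtained as the supernatant after 21,000xg for 90 min from pooled aliquots of K562 cells (2×10^6 cells/mL, 10 μM compound, 30 min) heated for 3 min across 48°C-58°C and extracted in PBS with 0.5% NP-40 at 4°C. Thermal stability values are relative to control samples and come from duplicates. They are given as log2 fold changes.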

[2] = compound: C[C@@H](Oc1cc(-c2cnn(C3CCNCC3)c2)cnc1N)c1c(Cl)ccc(F)c1Cl [crizotinib]
In short: as §1

[3] = compound: C[C@@H]1COCCN1C2=NC(=NC(=C2)C3(CC3)S(=O)(=O)C)C4=C5C=CNC5=CC=C4
In short: as §1

[4] = compound: C[C@H](C1=CC=C(C=C1)C(=O)NC2=C3C=CNC3=NC=C2)N
In short: as §1

[5] = compound: C[C@H](Nc1ncnc2nc[nH]c12)c1cc2cccc(Cl)c2c(=O)n1-c1ccccc1 [duvelisib]
In short: as §1

[6] = compound: Cc1cc(Nc2cc(CN3CCOCC3)c3nc(C)c(Cc4ccc(Cl)cc4F)n3n2)n[nH]1 [gandotinib]
In short: as §1

[7] = compound: Cc1cc(Nc2cc(N3CCN(C)CC3)nc(Sc3ccc(NC(=O)C4CC4)cc3)n2)n[nH]1 [tozasertib]
In short: as §1

[8] = compound: Cc1cc(SCc2sc(-c3ccc(C(F)(F)F)cc3)nc2C)ccc1OCC(=O)O
In short: as §1

[9] = compound: Cc1ccc(-n2nc(C(C)(C)C)cc2NC(=O)Nc2ccc(OCCN3CCOCC3)c3ccccc23)cc1 [doramapimod]
In short: as §1

[10] = compound: Cc1ccc(C(=O)N(CCCN)[C@@H](c2nc3cc(Cl)ccc3c(=O)n2Cc2ccccc2)C(C)C)cc1 [ispinesib]
In short: as §1

UniProt P52655, sequence (P52655 whole entry, looked up): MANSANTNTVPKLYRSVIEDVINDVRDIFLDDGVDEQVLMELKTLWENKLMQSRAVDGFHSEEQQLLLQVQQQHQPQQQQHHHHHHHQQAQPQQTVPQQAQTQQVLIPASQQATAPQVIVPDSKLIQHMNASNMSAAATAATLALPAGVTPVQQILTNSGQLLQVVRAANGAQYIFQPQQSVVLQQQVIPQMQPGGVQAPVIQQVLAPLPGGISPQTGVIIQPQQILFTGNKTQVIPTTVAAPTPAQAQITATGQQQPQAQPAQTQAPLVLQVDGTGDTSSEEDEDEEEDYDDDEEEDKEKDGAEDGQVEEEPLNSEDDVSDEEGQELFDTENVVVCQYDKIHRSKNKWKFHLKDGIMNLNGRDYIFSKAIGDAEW
UniProt Q53GQ0, sequence (Q53GQ0 whole entry, looked up): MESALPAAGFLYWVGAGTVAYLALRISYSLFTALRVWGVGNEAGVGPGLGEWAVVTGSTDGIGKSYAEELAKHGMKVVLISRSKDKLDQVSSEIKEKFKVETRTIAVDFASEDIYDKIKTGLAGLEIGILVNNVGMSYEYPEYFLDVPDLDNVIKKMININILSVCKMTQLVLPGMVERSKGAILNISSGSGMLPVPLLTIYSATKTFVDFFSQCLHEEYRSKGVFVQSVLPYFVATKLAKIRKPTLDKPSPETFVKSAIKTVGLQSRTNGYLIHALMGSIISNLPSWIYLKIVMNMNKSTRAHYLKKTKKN
UniProt P08236, sequence (P08236 whole entry, looked up): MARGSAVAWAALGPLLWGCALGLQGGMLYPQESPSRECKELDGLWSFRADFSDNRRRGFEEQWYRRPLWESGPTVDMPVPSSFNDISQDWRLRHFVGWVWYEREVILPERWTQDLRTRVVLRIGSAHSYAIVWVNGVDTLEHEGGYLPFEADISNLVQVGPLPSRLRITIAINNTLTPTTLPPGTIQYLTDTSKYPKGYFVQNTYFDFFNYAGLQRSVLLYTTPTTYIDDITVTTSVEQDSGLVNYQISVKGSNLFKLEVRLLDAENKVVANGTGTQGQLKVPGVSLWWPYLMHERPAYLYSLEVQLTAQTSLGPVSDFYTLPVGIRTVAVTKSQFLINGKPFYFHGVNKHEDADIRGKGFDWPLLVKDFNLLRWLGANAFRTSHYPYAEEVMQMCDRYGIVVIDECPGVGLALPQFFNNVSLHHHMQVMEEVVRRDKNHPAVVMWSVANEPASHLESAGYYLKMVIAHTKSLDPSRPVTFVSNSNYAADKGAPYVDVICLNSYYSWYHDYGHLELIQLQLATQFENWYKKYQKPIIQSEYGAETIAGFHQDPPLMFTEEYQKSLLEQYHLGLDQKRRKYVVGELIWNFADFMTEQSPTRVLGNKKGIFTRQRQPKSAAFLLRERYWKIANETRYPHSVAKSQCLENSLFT
UniProt Q9NVI1, sequence (Q9NVI1 whole entry, looked up): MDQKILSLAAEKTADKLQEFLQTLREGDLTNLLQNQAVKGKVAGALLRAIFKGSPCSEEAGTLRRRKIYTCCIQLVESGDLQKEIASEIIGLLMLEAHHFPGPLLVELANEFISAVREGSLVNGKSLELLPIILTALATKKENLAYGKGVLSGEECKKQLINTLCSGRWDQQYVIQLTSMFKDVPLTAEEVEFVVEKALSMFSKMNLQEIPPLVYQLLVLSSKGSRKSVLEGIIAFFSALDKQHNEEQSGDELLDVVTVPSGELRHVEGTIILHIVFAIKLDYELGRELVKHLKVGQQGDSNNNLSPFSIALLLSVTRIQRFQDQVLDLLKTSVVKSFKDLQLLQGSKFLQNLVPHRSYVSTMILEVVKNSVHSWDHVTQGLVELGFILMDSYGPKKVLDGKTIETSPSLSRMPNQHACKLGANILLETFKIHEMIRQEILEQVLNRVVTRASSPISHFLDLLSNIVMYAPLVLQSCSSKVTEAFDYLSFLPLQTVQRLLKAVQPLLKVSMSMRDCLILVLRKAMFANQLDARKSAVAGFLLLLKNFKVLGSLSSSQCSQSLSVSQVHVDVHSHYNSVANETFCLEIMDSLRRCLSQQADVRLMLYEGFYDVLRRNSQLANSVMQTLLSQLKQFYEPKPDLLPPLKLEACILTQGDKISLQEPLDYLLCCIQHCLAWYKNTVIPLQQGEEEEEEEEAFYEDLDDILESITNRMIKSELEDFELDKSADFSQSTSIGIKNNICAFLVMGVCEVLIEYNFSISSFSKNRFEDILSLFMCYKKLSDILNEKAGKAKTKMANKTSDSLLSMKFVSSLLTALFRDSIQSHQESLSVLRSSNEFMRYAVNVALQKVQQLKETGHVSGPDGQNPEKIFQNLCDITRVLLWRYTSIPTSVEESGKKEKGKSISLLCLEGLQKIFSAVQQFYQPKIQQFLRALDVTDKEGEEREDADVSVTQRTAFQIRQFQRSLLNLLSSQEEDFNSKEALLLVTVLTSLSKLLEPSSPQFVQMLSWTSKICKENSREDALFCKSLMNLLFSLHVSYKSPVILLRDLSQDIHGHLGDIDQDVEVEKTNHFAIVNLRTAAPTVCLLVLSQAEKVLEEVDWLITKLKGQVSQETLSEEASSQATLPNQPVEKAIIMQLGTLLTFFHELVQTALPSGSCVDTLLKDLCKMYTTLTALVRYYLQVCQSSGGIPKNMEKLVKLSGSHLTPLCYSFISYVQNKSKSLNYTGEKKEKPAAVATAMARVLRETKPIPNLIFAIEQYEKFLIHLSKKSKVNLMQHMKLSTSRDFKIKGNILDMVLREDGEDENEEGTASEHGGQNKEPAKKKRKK
UniProt P04066, sequence (P04066 whole entry, looked up): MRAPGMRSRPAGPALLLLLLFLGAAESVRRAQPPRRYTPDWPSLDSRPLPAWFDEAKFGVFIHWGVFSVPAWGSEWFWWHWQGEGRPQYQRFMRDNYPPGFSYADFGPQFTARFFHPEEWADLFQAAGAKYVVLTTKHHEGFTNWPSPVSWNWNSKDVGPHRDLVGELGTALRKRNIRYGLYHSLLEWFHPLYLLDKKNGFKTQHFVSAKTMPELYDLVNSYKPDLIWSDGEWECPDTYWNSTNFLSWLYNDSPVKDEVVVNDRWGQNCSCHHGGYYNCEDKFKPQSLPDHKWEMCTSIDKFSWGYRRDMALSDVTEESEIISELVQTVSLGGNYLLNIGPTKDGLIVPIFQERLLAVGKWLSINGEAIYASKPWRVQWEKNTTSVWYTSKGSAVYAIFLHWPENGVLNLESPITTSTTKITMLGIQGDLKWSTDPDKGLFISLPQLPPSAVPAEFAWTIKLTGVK
UniProt Q9Y680, sequence (Q9Y680 whole entry, looked up): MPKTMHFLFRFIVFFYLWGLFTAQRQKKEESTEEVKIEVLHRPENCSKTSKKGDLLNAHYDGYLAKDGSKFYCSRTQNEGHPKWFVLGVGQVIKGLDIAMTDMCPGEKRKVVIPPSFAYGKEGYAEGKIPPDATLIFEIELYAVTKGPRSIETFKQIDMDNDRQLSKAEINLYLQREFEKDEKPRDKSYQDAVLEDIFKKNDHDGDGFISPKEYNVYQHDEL
UniProt Q7Z4Q2, sequence (Q7Z4Q2 whole entry, looked up): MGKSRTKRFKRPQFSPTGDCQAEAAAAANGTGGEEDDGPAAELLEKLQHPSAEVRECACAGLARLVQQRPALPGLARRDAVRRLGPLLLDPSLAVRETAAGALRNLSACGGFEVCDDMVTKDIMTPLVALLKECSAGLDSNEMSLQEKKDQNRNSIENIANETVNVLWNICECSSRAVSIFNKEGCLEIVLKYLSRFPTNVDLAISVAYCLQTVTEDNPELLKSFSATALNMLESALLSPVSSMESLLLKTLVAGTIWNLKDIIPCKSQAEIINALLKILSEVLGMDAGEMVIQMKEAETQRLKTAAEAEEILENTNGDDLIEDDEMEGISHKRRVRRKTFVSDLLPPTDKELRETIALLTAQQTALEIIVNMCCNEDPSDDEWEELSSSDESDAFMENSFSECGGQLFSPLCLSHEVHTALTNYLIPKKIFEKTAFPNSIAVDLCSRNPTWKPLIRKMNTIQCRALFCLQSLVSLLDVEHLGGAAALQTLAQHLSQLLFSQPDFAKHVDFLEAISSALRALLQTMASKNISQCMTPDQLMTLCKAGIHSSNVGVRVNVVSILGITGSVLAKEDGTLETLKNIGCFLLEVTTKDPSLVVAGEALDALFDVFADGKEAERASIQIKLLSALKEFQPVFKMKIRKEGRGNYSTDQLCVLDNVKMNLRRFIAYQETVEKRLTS
UniProt Q1KMD3, sequence (Q1KMD3 whole entry, looked up): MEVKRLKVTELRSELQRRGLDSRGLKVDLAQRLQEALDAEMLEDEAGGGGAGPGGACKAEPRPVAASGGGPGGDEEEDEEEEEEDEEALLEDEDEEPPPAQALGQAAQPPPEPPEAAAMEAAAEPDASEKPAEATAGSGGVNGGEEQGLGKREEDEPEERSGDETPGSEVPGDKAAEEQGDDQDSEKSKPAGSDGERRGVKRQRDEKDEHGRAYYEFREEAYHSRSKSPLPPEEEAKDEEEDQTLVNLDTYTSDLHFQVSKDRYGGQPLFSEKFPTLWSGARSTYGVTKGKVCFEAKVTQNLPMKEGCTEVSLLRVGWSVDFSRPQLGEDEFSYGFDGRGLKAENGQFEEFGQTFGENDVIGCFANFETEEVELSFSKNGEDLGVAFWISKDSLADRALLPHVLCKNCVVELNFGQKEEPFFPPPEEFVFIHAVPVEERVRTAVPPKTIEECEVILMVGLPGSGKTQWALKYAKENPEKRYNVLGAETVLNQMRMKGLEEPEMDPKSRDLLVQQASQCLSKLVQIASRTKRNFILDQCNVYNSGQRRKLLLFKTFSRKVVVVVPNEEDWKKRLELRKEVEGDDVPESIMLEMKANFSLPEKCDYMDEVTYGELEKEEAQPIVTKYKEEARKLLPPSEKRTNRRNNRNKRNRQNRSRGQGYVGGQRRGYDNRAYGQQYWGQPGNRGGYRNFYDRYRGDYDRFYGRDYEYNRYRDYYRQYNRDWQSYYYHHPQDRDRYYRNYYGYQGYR

| Target | log2 fold change [1] | log2 fold change [2] | log2 fold change [3] | log2 fold change [4] | log2 fold change [5] | log2 fold change [6] | log2 fold change [7] | log2 fold change [8] | log2 fold change [9] | log2 fold change [10] |
| --- | --- | --- | --- | --- | --- | --- | --- | --- | --- | --- |
| FKBP7 (UniProt Q9Y680) | 0.052 | 0.094 | 0.003 | 0.114 | -0.043 | 0.114 | -0.054 | 0.005 | -0.023 | 0.044 |
| HSD17B12 (UniProt Q53GQ0) | 0.046 | 0.191 | 0.012 | -0.061 | 0.063 | 0.371 (active) | -0.018 | 0.055 | -0.009 | 0.243 |
| GNAS (UniProt Q5JWF2) | 0.049 | 0.047 | 0.039 | -0.031 | 0.07 | -0.034 | -0.026 | 0.003 | 0.007 | -0.141 |
| GLYR1 (UniProt Q49A26) | 0.033 | 0.008 | -0.125 | 0.075 | -0.179 | 0.016 | -0.18 | -0.06 | 0.117 | -0.132 |
| FANCD2 isoform 1 (UniProt Q9BXW9) | -0.056 | -0.052 | 0.127 | -0.014 | -0.014 | -0.135 | 0.003 | 0.034 | 0.004 | -0.096 |
| FANCI (UniProt Q9NVI1) | -0.074 | -0.138 | 0.139 | 0 | 0.031 | -0.14 | 0.029 | 0.038 | -0.021 | -0.071 |
| IFI30 (UniProt P13284) | 0.013 | -0.011 | -0.083 | -0.02 | -0.129 | 0.042 | 0.027 | 0.035 | -0.044 | 0.002 |
| HNRNPUL2 (UniProt Q1KMD3) | -0.092 | -0.033 | -0.05 | 0.123 | -0.096 | -0.005 | -0.058 | 0.015 | 0.041 | 0.004 |
| GUSB (UniProt P08236) | 0.053 | 0.004 | -0.018 | 0.063 | 0.066 | 0.051 | 0.006 | -0.039 | 0.042 | -0.03 |
| FUCA1 (UniProt P04066) | 0.019 | -0.079 | 0.031 | -0.049 | 0.007 | 0 | -0.007 | -0.044 | 0.021 | -0.007 |
| HEATR3 (UniProt Q7Z4Q2) | -0.001 | -0.171 | 0.094 | 0.123 | 0.078 | -0.377 | 0.065 | 0.146 | 0.011 | -0.006 |
| GLS (UniProt O94925) | 0.033 | 0.05 | 0.209 | -0.049 | 0.053 | -0.17 | 0.012 | 0.054 | -0.105 | 0.118 |
| HOMER1 (UniProt Q86YM7) | -0.011 | -0.015 | 0.071 | -0.014 | 0.024 | -0.068 | 0.046 | -0.002 | 0.027 | 0.083 |
| GTF2A1 (UniProt P52655) | 0.061 | 0.074 | 0.061 | -0.065 | 0.082 | 0.07 | -0.027 | -0.066 | -0.107 | 0.24 |
| GTF2E2 (UniProt P29084) | 0.037 | 0.012 | -0.029 | -0.002 | 0.051 | -0.03 | 0.02 | 0.071 | -0.025 | -0.01 |
